Experiment [1] has as its system Wnt5a (protein binding on small-molecule microarray). As to the kind of experiment: small molecules binding Wnt5a protein – biophysical, small-molecule microarray, 635/667 nm fluorescence, primary screen (AID 1142).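 Further: fluorescence read at 667 nm with signal to noise per printed feature.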 The following applies: 635 nm fluorescence, higher = more signal.
Experiment [2] is described as follows: ATP-based viability of Huh7 replicon cells – cell-based, CellTiter-Glo luminescence, basal, 48 h, cytotoxicity control for HCV replication inhibitor project, primary screen (AID 1143).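 Further: Huh7 hepatoma cells carrying a hepatitis C replication reporter with no stimulus; test concentration not given here.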 To be noted: higher = more signal, called active from +8 up or from −8 down. For orientation: A replicon is a self-replicating genome or part of one, used to study replication in cells.

The nature of experiment [3]: Pseudomonas biofilm growth suppression – PAO1 strain, BacTiter-Glo luminescence, LB-PBS, primary screen (AID 1144). To be noted: P. aeruginosa PAO1 biofilm, 12 h, higher = more signal.
Experiment [4] can be described thus: basal CRE-LacZ reporter activity in PC12 – cell-based, unstimulated, primary screen (AID 1145). The following applies: no forskolin, luminescence, 4.5 h, higher = more signal, called active from +8 up or from −8 down.
Experiment [5] can be described thus: forskolin-driven CRE-LacZ activity in PC12 – cell-based, CRE-LacZ reporter, forskolin-stimulated, primary screen (AID 1146).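 Further: PC12 cells with 6xCRE LacZ reporter stimulated by forskolin 10 µM; beta-galactosidase reporter signal reflecting CREB driven transcription.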 The following applies: luminescence, 4.5 h, higher = more signal, called active from +8 up or from −8 down.
Experiment [6] has as its target Streptavidin (Streptomyces avidinii) (UniProt P22629). Put plainly: compounds binding control protein streptavidin – biophysical, small-molecule microarray, 635/667 nm fluorescence, artefact control for SMM compound annotation, primary screen (AID 1147).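 Further: signal reflects streptavidin binding to arrayed compounds as a control protein.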 The following applies: higher = more signal.
Experiment [7] can be described thus: probe aInhba binding on compound microarray – biochemical, small-molecule microarray, 635/667 nm fluorescence, primary screen (AID 1148).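 Further: score merges 667nm spot fluorescence with signal-to-noise for antibody binding to printed compounds.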 The following applies: higher = more signal.
In experiment [8] the target is Torsin-1A (Homo sapiens) (UniProt O14656). Put plainly: TOR1A wild-type binding on microarray – cell lysate, small-molecule microarray, lysate, 635/667 nm, primary screen (AID 1149). To be noted: COS7 hTOR1A-WT lysate, 635 nm fluorescence, higher = more signal.
Experiment [9] has the same target. Put plainly: torsin A mutant lysate binding on microarrays – cell lysate, small-molecule microarray, COS7 lysate, 635/667 nm fluorescence, primary screen (AID 1150).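 Further: score pools 667 nm emission and signal to noise measuring lysate protein binding.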 To be noted: COS7 hTOR1A mutant lysate, 635 nm fluorescence, higher = more signal.
The test system of experiment [10] is Sonic hedgehog protein (Shh). As to the kind of experiment: Sonic hedgehog microarray binding compounds – biochemical, small-molecule microarray, 635/667 nm fluorescence, primary screen (AID 1151).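 Further: Shh protein binding to compounds spotted on small-molecule microarray slides; score combines spot fluorescence intensity with signal-to-noise across triplicate slides.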 To be noted: 635 nm fluorescence, higher = more signal.
A short description of experiment [11]: optical density shifts of acrAB sulA E. coli – strain DRC41, OD650, 48 h, E. coli filamentation inducer project, primary screen (AID 1152).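 Further: E. coli MC1000 strain DRC41 lacking acrAB efflux pump and sulA.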 The following applies: higher = more signal, called active from +8 up or from −8 down.
Experiment [12] can be described thus: probe aLefty1 binding on compound microarray – biochemical, small-molecule microarray, 635/667 nm fluorescence, primary screen (AID 1153).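 Further: score merges spot fluorescence with signal-to-noise ratio from the scanned slide images.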 The following applies: higher = more signal.
A short description of experiment [13]: plasmodial surface anion channel blockers, osmotic lysis – cell-based, P. falciparum Indochina, OD700, 1 h, primary screen (AID 1154). To be noted: P. falciparum Indochina infected RBC osmotic lysis, higher = more signal, called active from +8 up or from −8 down.
A short description of experiment [14]: plasmodial surface anion channel blockers, osmotic lysis – cell-based, P. falciparum Indochina, OD700, 2 h, primary screen (AID 1155).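 Further: lysis reports solute entry through the parasite surface anion channel PSAC.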 The following applies: P. falciparum Indochina infected erythrocytes, higher = more signal, called active from +8 up or from −8 down.
A short description of experiment [15]: changes in parasitized red cell lysis, either direction – P. falciparum Indochina, OD700, 3 h, PSAC antagonist project, primary screen (AID 1156). The following applies: P. falciparum-infected erythrocytes, osmotic lysis, higher = more signal, called active from +8 up or from −8 down.
Experiment [16] is described as follows: plasmodial surface anion channel blockers, osmotic lysis – cell-based, P. falciparum Indochina, OD700, 18 h, primary screen (AID 1157). To be noted: P. falciparum Indochina infected erythrocytes, osmotic lysis OD700, 18 h; higher = more signal, called active from +8 up or from −8 down.
The nature of experiment [17]: S6 kinase pathway phospho-S6 level changes – cell-based, A549, cytoblot, luminescence, serum-stimulated, primary screen (AID 1158).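 Further: serum-stimulated A549 lung adenocarcinoma cells; signal is phosphorylated S6 detected by cytoblot immunostaining with HRP secondary.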 To be noted: 5 h, higher = more signal.
The target in experiment [18] is NADPH oxidase 2 (Homo sapiens) (UniProt P04839). Put plainly: compounds shifting NOX2 Amplex Red fluorescence – cell-based, HEK293-NOX2, PMA-stimulated, NOX inhibitor project, primary screen (AID 1159). Further: test concentration not given here. To be noted: 45 min, higher = more signal, called active from +8 up or from −8 down.
Experiment [19] deals with NADPH oxidase 4 (Homo sapiens) (UniProt Q9NPH5). As to the kind of experiment: compounds shifting NOX4 Amplex Red fluorescence – cell-based, HEK293-NOX4, tetracycline-induced, NOX inhibitor project, primary screen (AID 1160). To be noted: HEK293-NOX4, Amplex Red H2O2 fluorescence, 45 min; higher = more signal, called active from +8 up or from −8 down.
Experiment [20] deals with NADPH oxidase 5 (Homo sapiens) (UniProt Q96PH1). Put plainly: compounds shifting NOX5 Amplex Red fluorescence – cell-based, HEK293-NOX5, NOX inhibitor project, primary screen (AID 1161). To be noted: HEK293-NOX5, ionomycin, 45 min, higher = more signal.

Active and inactive are the calls of the source. Unless noted, how the calls were made is not given here.

Chain of Streptavidin (Streptomyces avidinii) (P22629 whole entry, looked up): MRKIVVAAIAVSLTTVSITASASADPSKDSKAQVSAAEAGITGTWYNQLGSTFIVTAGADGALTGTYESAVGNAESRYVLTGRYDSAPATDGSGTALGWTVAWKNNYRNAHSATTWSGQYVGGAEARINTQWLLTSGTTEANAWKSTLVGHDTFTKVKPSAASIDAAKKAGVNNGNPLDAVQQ
Chain of NADPH oxidase 2 (Homo sapiens) (P04839 whole entry, looked up): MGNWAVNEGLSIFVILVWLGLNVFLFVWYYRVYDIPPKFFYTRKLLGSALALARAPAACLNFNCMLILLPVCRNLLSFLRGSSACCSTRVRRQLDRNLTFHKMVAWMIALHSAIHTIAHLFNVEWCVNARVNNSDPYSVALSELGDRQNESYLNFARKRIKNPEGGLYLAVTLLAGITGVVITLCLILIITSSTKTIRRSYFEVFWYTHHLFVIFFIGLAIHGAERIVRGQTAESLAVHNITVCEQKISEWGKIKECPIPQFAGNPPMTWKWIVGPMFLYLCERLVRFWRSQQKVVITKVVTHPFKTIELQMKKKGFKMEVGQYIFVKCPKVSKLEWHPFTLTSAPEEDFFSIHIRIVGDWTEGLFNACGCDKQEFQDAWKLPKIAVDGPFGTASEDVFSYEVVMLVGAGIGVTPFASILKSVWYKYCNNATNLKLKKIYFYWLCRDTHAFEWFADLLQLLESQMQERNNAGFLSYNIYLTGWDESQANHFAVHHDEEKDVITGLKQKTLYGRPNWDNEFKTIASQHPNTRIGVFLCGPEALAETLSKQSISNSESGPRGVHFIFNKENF
Chain of NADPH oxidase 5 (Homo sapiens) (Q96PH1 whole entry, looked up): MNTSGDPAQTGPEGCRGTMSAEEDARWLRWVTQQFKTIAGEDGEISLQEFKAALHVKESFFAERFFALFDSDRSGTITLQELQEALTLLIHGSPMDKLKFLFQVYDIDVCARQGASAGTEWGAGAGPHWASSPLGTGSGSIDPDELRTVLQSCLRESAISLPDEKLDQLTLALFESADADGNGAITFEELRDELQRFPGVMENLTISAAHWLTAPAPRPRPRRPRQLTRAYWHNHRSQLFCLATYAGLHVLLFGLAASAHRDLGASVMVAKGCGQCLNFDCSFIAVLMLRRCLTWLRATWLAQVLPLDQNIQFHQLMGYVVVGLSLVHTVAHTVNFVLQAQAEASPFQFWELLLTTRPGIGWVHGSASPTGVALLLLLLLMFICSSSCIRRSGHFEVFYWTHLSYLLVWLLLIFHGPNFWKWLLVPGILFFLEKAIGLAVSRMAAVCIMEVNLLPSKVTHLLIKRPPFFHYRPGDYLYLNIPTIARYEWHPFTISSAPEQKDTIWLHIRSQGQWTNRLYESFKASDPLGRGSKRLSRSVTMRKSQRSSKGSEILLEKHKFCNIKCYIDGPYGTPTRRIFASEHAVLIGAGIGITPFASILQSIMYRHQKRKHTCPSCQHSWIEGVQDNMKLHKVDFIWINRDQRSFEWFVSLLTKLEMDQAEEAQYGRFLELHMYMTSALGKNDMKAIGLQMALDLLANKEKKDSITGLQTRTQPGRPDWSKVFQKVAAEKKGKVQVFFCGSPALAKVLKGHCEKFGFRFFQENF
Chain of NADPH oxidase 4 (Homo sapiens) (Q9NPH5 whole entry, looked up): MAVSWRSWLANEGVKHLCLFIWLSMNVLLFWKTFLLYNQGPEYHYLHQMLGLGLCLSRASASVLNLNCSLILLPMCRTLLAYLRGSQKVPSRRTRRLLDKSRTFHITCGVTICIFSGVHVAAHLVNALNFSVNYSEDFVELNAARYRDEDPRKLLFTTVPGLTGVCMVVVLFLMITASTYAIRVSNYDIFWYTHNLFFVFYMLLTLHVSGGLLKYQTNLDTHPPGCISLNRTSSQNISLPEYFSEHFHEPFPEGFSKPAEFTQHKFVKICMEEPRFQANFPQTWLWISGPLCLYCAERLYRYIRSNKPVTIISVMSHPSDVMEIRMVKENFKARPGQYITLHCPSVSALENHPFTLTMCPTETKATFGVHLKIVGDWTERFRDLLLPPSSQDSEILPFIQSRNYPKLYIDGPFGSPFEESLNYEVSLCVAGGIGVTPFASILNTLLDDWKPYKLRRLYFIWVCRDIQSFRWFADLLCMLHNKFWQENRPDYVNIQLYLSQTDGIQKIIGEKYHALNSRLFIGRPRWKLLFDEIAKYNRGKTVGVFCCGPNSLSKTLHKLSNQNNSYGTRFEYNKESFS
Chain of Torsin-1A (Homo sapiens) (O14656 whole entry, looked up): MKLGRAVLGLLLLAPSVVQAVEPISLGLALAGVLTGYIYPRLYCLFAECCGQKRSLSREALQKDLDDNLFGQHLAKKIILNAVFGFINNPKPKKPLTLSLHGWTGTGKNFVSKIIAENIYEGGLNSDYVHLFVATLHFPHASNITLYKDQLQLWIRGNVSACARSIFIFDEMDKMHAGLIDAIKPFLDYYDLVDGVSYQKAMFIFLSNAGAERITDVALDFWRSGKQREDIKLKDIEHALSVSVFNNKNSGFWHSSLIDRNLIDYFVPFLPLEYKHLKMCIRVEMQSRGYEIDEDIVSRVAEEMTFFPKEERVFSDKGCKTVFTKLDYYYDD

As for `C=CC[C@]1(C(=O)N(C)C)COC(c2ccc(OCCCO)cc2)=N1`, the composite z-score was 1.07 in experiment [1]; 2.12 in experiment [6]; 0.3 in experiment [7]; 0.577 in the experiment with Torsin-1A (Homo sapiens) [8]; 1.85 with Torsin-1A (Homo sapiens) [9]; -0.174 in experiment [10]. For the same molecule, in [12], the composite z-score was 0.0087. For the same molecule, the z-score in experiment [2] was -1.88 (inactive); in experiment [3], -1.15 (inactive); in experiment [4], 2.5 (inactive); in [5], -1.45 (inactive); in experiment [11], -2.4 (inactive); in experiment [13] it was 8.04 (active). Also, the z-score was 0.627 (inactive) in experiment [14]; 2.32 (inactive) in experiment [15]; 0.0256 (inactive) in experiment [16]; 0.116 in experiment [17]; -0.898 (inactive) in [18]; -0.581 (inactive) in [19]. For the same molecule, the z-score in experiment [20] was -2.06.
As for `COc1cc(OC)c(C(O)C2C=CC3C(=O)N(c4ccccc4)C(=O)C3N2Nc2ccccc2F)cc1Br` (stereo not given), the composite z-score is 0.193 in [1]; 1.24 in experiment [6]; 0.206 in experiment [7]; 2.01 in the experiment with Torsin-1A (Homo sapiens) [8]; 0.879 in the experiment with Torsin-1A (Homo sapiens) [9]; -0.2 in experiment [10]. Moreover, the composite z-score in experiment [12] was 0.692. Also, the z-score in [2] was -0.259 (inactive); in [3], -1.14 (inactive); in [4], 0.636 (inactive); in experiment [5], 0.758 (inactive); in experiment [11], -1.76 (inactive); in [13], 7.23 (inactive). The z-score in experiment [14] is 2.36 (inactive); in experiment [15], 0.449 (inactive); in experiment [16], 1.54 (inactive); in experiment [17], -0.822; in experiment [18], -1.32 (inactive); in [19], -4.43 (inactive). The z-score in [20] is -2.21.
Consider `CN1C(=O)[C@]2(CCC(=O)OC(C)(C)C)N=C(c3ccc(OCCCO)cc3)O[C@@H]2c2ccccc21`, for which the composite z-score in experiment [1] is 0.935; in experiment [6] it was -0.201; in [7], 0.134; in the experiment with Torsin-1A (Homo sapiens) [8], 0.112; with Torsin-1A (Homo sapiens) [9], 0.401; in [10], 2.11. Further, in experiment [12], the composite z-score was 0.448. Moreover, the z-score in experiment [2] was -4.74 (inactive); in experiment [3], -0.598 (inactive); in experiment [4] it was 1.41 (inactive); in [5] it was -0.572 (inactive); in experiment [11] it was 0.504 (inactive); in [13], 33.2 (active). Also, the z-score was 29.3 (active) in [14]; 2.63 (inactive) in experiment [15]; 2.68 (inactive) in experiment [16]; -0.0426 in experiment [17]; -2.09 (inactive) in [18]; -0.534 (inactive) in experiment [19]. Further, in [20], the z-score was -1.44.
Take `C=CCC(OC(C)=O)[C@@H]1[C@@H](N(Cc2cccc3ccccc23)C(=O)c2cccc3ccccc23)c2cc(OCCCO)ccc2N1C(=O)Cc1ccc2ccccc2c1` (stereo not given in full): the composite z-score in experiment [1] is -0.0137; in experiment [6], -0.166; in [7] it was 0.0497; with Torsin-1A (Homo sapiens) [8] it was -1.07; with Torsin-1A (Homo sapiens) [9] it was -0.736; in experiment [10], 0.882. This molecule also displayed a composite z-score in experiment [12] of 0.211. Further, the z-score in experiment [2] was -1.61 (inactive); in experiment [3], 0.576 (inactive); in experiment [4], -0.36 (inactive); in [5] it was 0.272 (inactive); in [11], -0.341 (inactive); in experiment [13], 0.704 (inactive). Besides, the z-score in [14] is 0.0473 (inactive); in experiment [15], 1.02 (inactive); in [16] it was 0.334 (inactive); in experiment [17], 0.326; in experiment [18], -1.93 (inactive); in experiment [19] it was -0.859 (inactive). Moreover, the z-score in experiment [20] was -2.79.

These data come from PubChem BioAssay.
